For one assay, the target named is FPGS. The assay is described as follows: pooled miR-30 sensor sort-seq; sequence = guide strand. As to conditions: shRNA.
TTCTGTTGGTCTGCGTTGCCTG yielded a sensor-assay potency score (higher = more potent) of -0.416.
The same measure, in the same setting: to TAGAGGACATGAGATCTGCTGG belongs -0.333.
Regarding TTCAGGTTGGAGCACAGTGAAG, the sensor-assay potency score (higher = more potent) is -1.98.
On the same count and under the same terms, to TTCCGTGAAGGCACAGGTGGAG belongs 0.0376.
TTCCTGATGATGTTGGTGCAGT: the sensor-assay potency score (higher = more potent) is -0.727.
On the same count and under the same terms, to ATACATTCCGTGAAGGCACAGG belongs 0.476.
ATTGATGCGGATCCGCTCCCGA yielded a sensor-assay potency score (higher = more potent) of -1.01.
For the sequence TCTGTTGGTCTGCGTTGCCTGT, the sensor-assay potency score (higher = more potent) is -0.767.
Still for that read-out and setting: as for TGAAGAGCAAGACTCGAACCTC, the figure is -0.155.
The same measure, in the same setting: to TGAAGTTCTGTTGGTCTGCGTT belongs -0.752; to TATAGAGGACATGAGATCTGCT, 0.932; to TTGCCTGTGGATGACACCTCTG, -0.989.
Sequence TTGGTCTGCGTTGCCTGTGGAT showed a sensor-assay potency score (higher = more potent) of -1.06.
The same measure, in the same setting: to TCACTGTGAAGTTCTGTTGGTC belongs 0.188.
On the same count and under the same terms, as for TTGGTGAAGAGCTCAGGACTGA, the figure is -0.348; as for TCGGAGGATACATTCCGTGAAG, -1.5; as for TTCTCTTGGAGGAAGACGTGGA, 0.047.
Still for that read-out and setting: as for TCCTTGGTCTCCTCCAGCCGGT, the figure is -1.92.
TGCCTGTGGATGACACCTCTGT gave a sensor-assay potency score (higher = more potent) of -0.547.
On to TCTTCGTCCAGGTGGTTCCAGT, for which the sensor-assay potency score (higher = more potent) is -0.895.
As for TGTCTGAGGGTCACCCCGCTGG, the sensor-assay potency score (higher = more potent) is -0.513.
The same measure, in the same setting: as for TTCACCTGCTCCAGGTAGCCGG, the figure is -1.54; as for TTGATGCGGATCCGCTCCCGAA, -1.62.

The next assay deals with FPGT-TNNI3K. Described as above. As to conditions: shRNA.
Consider TTCTTTTTCCTTGATCTGCAGG, for which the sensor-assay potency score (higher = more potent) is -0.729.
On the same count and under the same terms, to TTTATTTCTGCATCGTCCTTTA belongs -0.351; to TTAATTTAGACTGCAAATCAAG, -1.11.
Still for that read-out and setting: as for TTTGACTAGGTCAATGCTCTTG, the figure is -0.0852; as for TTGACTAGGTCAATGCTCTTGC, 0.745.
On the same count and under the same terms, as for TTACATTTACATCAGCACCAAA, the figure is -1.01; as for TAACATATGATTCACTGACTTT, -0.697; as for TTGAGCATTCACATCTGCTTTG, -0.576.
TTTTATTTCTGCATCGTCCTTT had a sensor-assay potency score (higher = more potent) of 0.923.
As to TATCTTGAGCATTCACATCTGC, the sensor-assay potency score (higher = more potent) turned out to be 0.666.

A further assay addresses FRMD4B. Described as above. As to conditions: shRNA.
Regarding TAGAAGTTTGGGCTGAACCAGC, the sensor-assay potency score (higher = more potent) was -0.701.
As for TTTCTTTGCAGCTTCCACCAGC, the sensor-assay potency score (higher = more potent) is -0.481.
Sequence TTGCTCTTCACTAACTTCTGAG showed a sensor-assay potency score (higher = more potent) of -0.0574.
For TAAACTGCCATTACTTGCCATG, the sensor-assay potency score (higher = more potent) is -1.04.
Same read-out and setting: as for TTACTTGCCATGATGAACTGAC, the figure is 0.412.
Still for that read-out and setting: as for TATTAGAAAATTACTCTCCAGT, the figure is 0.00309; as for TTTGCTTTGCTTCCGGTCCAAG, -1.02.

For the origin of these results see the OligoGym collection.
Also: reference of the scale not given here.
